Bioassay records deposited in PubChem BioAssay by SRMLSC.
Shown are actives, neighbours in structure and some others; about 6.3% of the full set was active somewhere.
PMK inhibit: S. pneumoniae PMK inhibitors, primary screen, biochemical, mevalonate pathway, pilot trial included; phosphomevalonate kinase (Streptococcus pneumoniae D39); inhibition, % at 10 µM; 65,000 compounds, 0.49% hits; AID 539, 2006; purified PMK, PK/LDH-coupled NADH absorbance 340 nm;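 active = top-ranked compounds by inhibition in the single 10 µM screen, taking a fixed number of the strongest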;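 note: 0% = full reaction with DMSO carrier and 100% = background rate without enzyme reaction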
Fluor 339 460: intrinsic fluorescence of library compounds, ex339/em460 – biochemical, MLSMR library, data from DPM-DC assay, artefact control, profiling panel; fluorescence fold increase at 10 µM; 65,000 compounds, 5.5% hits; AID 709, 2007; compound autofluorescence, ex339/em460 nm, NADH buffer; hits give high values; 1 = no-compound wells, NADH background;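 active = at 10 µM, mean starting fluorescence two-fold or more over control wells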;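 note: signal is the first read of a kinetic run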
NADH coupling: inhibitors of PK/LDH coupling enzymes, profiling panel, artefact control, biochemical, MLSMR library. coupled PK/LDH NADH assays, four targets. 65,000 compounds, 0.02% hits. IC50, µM (highest dose often 10 µM), without a hit: at the top dose inhibition;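 active = single-dose screening hits from any of four coupled enzyme assays that gave an IC50 when retested across doses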;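 note: the DPM-DC format reads NADH fluorescence rather than 340 nm absorbance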
MK inhibit: S. pneumoniae MK inhibitors, primary screen, biochemical, PK/LDH-coupled NADH absorbance; purified MK, PK/LDH-coupled NADH absorbance 340 nm; inhibition, % at 10 µM; AID 555, 2006; 65,000 compounds, 0.48% hits;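 active = ranked among the strongest by inhibition in the single 10 µM screen, a fixed top-ranked set picked for dose follow-up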
Abs 340nm: compound light absorbance at 340 nm, profiling panel, artefact control, biochemical, MLSMR library, data from PS, PMK, MK assays; compound absorbance at 340 nm, fold over control; fold change at 10 µM; 65,000 tested, under 10 active; AID 708, 2007;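 active = at 10 µM dose, initial 340 nm absorbance at least 2 fold that of control wells; inactive = change under 2 fold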;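 note: initial absorbance extrapolated from kinetic A340 decline of NADH oxidation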
Spn DPM-DC inh: S. pneumoniae DPM-DC inhibitors, primary screen, biochemical, PK/LDH-coupled NADH fluorescence; diphosphomevalonate decarboxylase (Streptococcus pneumoniae D39); purified DPM-DC; calls only at 10 µM; 65,000 compounds, 0.49% hits;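 active = the 320 compounds with the highest percent inhibition in the single-dose primary screen, excluding strongly autofluorescent ones, cut at about 32% in these data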;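 note: kinetic rate of NADH fluorescence loss reporting ADP formed by the decarboxylase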
* hit, by the source's call; i = inactive; x = no result shown; + = active, no number.

SMILES	PMK inhibit	Fluor 339 460	NADH coupling	MK inhibit	Abs 340nm	Spn DPM-DC inh
CC1(CCc2ccc3c(c2)OCO3)NC(=O)c2ccccc2N1 (stereo not given)	4.0	3.76*	5.0%	5.0	1.04	x
Cc1ccc(CCNC(=O)c2coc3nc4ccccc4nc23)cc1	12.0	2.28*	4.0%	1.0	1.03	i
Nc1ccc(CN2CCN(c3ccc4ccccc4n3)CC2)cc1	7.0	1.6	4.0%	5.0	1.08	i
COc1ccccc1C(=O)NCCc1nc2ccccc2n1C	0.0	1.01	9.0%	+	1.01	i
Cc1cccc(NC(=O)c2cc(NC(=O)c3ccco3)ccc2N2CCCCC2)c1	12.0	3.01*	3.0%	6.0	1.01	x
CCOCC(=O)Nc1c(C(=O)Nc2ccc(OC)cc2OC)oc2ccccc12	11.0	2.37*	3.0%	6.0	1	x
Cc1cc2n(n1)C(c1ccc(O)cc1)Nc1ccccc1-2 (stereo not given)	8.0	2.92*	9.0%	0.0	1	i
CC1CN(c2oc(-c3ccco3)nc2C#N)CC(C)O1 (stereo not given)	7.0	3.8*	10.0%	13.0	1.08	x
Cc1ccc(OCCNS(=O)(=O)c2cccs2)cc1	12.0	1.1	4.0%	0.0	0.98	i
CCN1CC=C2C(C1)C(c1ccc(Cl)s1)C(C#N)=C(N)C2(C#N)C#N (stereo not given)	1.0	1.99	5.0%	13.0	1.04	i
Cc1cnn(C(=O)c2oc3ccccc3c2C)c1	10.0	1.09	5.0%	3.0	1.09	i
O=c1c2ccccc2cnn1-c1nc2ccccc2s1	13.0	2.95*	3.0%	0.0	0.99	x
COc1ccc(C2C(C#N)=C(C)NC3=C2C(=O)CC(C)(C)C3)c(OC)c1 (stereo not given)	10.0	1.94	4.0%	3.0	1.01	x
O=C(CN1CCc2ccccc2C1)N1CCN(S(=O)(=O)c2ccccc2)CC1	15.0	1.03	5.0%	1.0	1	i
COc1ccc(-c2cc(C(F)(F)F)n3nc(C(=O)N4CCCC4)cc3n2)cc1	12.0	2.2*	8.0%	3.0	1.11	x
O=C(CSc1nnc(-c2ccco2)o1)N1c2ccccc2CCc2ccccc21	8.0	1.03	10.0%	17.0	1.01	i
COc1cc(C(=O)OCCN2CCOCC2)cc(OC)c1OC	0.0	1.05	2.0%	7.0	1.03	i
COc1c2occc2c(OC)c2c(=O)cc(C(F)(F)C(F)(F)F)oc12	1.0	1.05	3.0%	8.0	1.04	i
O=c1oc2ccccc2cc1-c1nc2ccccc2o1	24.0	2.11*	14.0%	3.0	1.17	x
Cc1cc2oc(C(=O)NC3CCS(=O)(=O)C3)c(C)c2cc1C (stereo not given)	1.0	1.09	3.0%	5.0	1	i
CCOC(=O)COc1ccc2nsnc2c1Cl	9.0	2.92*	16.0%	6.0	1.03	+
COc1cc(NC(=O)c2cccs2)c(C(=O)OCC(=O)NCc2ccco2)cc1OC	13.0	1.44	17.0%	5.0	1.09	+
CCC(C)C(=O)Nc1nnc(-c2cccs2)s1 (stereo not given)	15.0	2.64*	10.0%	0.0	1.06	i
N#Cc1sc2nc3c(c(-c4ccco4)c2c1N)CCCC3	6.0	1.3	6.0%	11.0	1.03	i
COc1ccc(-c2oc(/N=C/N3CCOCC3)c(C#N)c2-c2ccc(OC)cc2)cc1	0.0	0.9	4.0%	6.0	1.14	i
SMILES	PMK inhibit	Fluor 339 460	NADH coupling	MK inhibit	Abs 340nm	Spn DPM-DC inh
CCCCCn1c(CN2CCN(C)CC2)nc2c1c(=O)n(C)c(=O)n2C	1.0	1.03	2.0%	4.0	0.98	i
N=c1c(C(=O)NC2CCCCC2)cc2c(=O)n3ccccc3nc2n1CCN1CCOCC1	6.0	3.87*	3.0%	0.0	1.05	x
CCCc1[nH]nc2c1C(c1ccc(OC)c(Cn3nnc4ccccc43)c1)C(C#N)=C(N)O2 (stereo not given)	10.0	1.1	22.0%	51.0*	0.98	i
CC(C)Cn1c(-c2cccs2)nc2nc3ccccc3nc21	2.0	3.91*	1.0%	0.0	1.07	x
Cc1ccc2nc(NC(=O)c3ccc(Cn4cc(Cl)cn4)o3)sc2c1	0.0	2.25*	0.0%	1.0	1.07	i
CCOC(=O)c1ccc(NC(=O)CSc2nc(C)cc(=O)[nH]2)cc1	26.0*	1.11	16.0%	14.0	0.99	i
COc1cc2c(cc1OC)CN(Cc1cccs1)CC2	13.0	1.18	22.0%	48.0*	1.06	i
Cc1ccc2cc(-c3noc(C4CCCCC4)n3)c(=O)[nH]c2c1	0.0	2.19*	0.0%	0.0	1.11	x
N#Cc1c(NC(=O)CSc2ncnc3sccc23)oc(-c2ccco2)c1-c1ccco1	5.0	1.35	6.0%	7.0	1.11	i
CC1(C)Cc2c(C#N)c(OCC(=O)c3ccc(Cl)cc3)nc(-c3ccco3)c2CO1	2.0	2.12*	1.0%	2.0	1.14	i
CS(=O)(=O)N1CCCC(C(=O)NCc2cccs2)C1 (stereo not given)	25.0*	1.05	8.0%	0.0	1.02	i
Cc1ncoc1C(=O)Nc1nccs1	12.0	1.01	7.0%	7.0	1.03	i
Cc1ccc(S(=O)(=O)NC(CN2CCOCC2)=NCCNS(=O)(=O)c2ccccc2)cc1	10.0	1.06	3.0%	0.0	1	i
CC(=O)Nc1ccc(NS(=O)(=O)Cc2ccccc2)cc1	4.0	1.1	1.0%	0.0	1.05	i
N#Cc1nc(-c2ccc(Cl)cc2)oc1NCCc1ccccn1	0.0	2.41*	2.0%	7.0	1.01	x
CCC(NC(=O)c1ccccc1O)c1ccccc1 (stereo not given)	9.0	3.67*	10.0%	10.0	1.01	x
CCC(=O)Nc1nonc1-c1nc2ccccc2n1Cc1ccc(Cl)c(Cl)c1	20.0	2.22*	11.0%	3.0	1.04	i
CSc1nc2nc(-c3ccccc3)cc(C(F)(F)F)n2n1	3.0	3.83*	3.0%	2.0	1.17	x
Cc1cc(O)c(C(C)C)cc1NC(=O)Cn1nc(C)c2ccccc2c1=O	17.0	1.05	7.0%	5.0	1	i
COC(=O)C1=C(N)OC2=C(C(=O)CC(C)(C)C2)C1c1cccs1 (stereo not given)	0.0	1.1	1.0%	4.0	1.05	i
Cc1cc(NCc2ccccc2)nc(-c2ccccc2O)n1	9.0	2.19*	9.0%	9.0	1.09	x
Cc1ccc(NC(=O)N(CCCN2CCOCC2)Cc2cc3cc4c(cc3[nH]c2=O)OCO4)cc1	15.0	2.93*	21.0%	15.0	1.09	+
COc1cc(C(Nc2ccc3c(c2)OCO3)C(=O)NC2CCCCC2)cc(OC)c1OC (stereo not given)	19.0	1.07	3.0%	0.0	1	i
CCN(CC)S(=O)(=O)c1ccc2oc(C(=O)Nc3ccc(OC)cc3OC)c(C)c2c1	9.0	1.16	12.0%	0.0	1	i
